Laboratory results: the supplement of paper PMC9262897, “Low-cost anti-mycobacterial drug discovery using engineered E. coli” (Nature Communications, 2022)
Structures can show the parent of a compound that is named as a salt. ± gives the standard deviation of the averaged measurements.

What follows are compounds tested on E. coli TESEC Mtb Asd (assay: growth (OD600 after 10 h); higher = more growth (less inhibition)). Conditions: arabinose induction (level): High; compound 0.1 mM; raw OD600 reference: median of DMSO wells 0.331, cell-free background 0.041.
Method: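 TESEC E. coli strains in which the native enzyme is deleted and replaced by arabinose-inducible Mtb Asd, DapB, CysH or TrpD, each grown in its selective medium. Strains were screened against the Prestwick library at 0.1 mM and 1% DMSO in 384-well format at low and high arabinose induction. Growth is read as OD600 after 10 h in triplicate.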

| SMILES | growth |
| --- | --- |
| COc1ncnc(NS(=O)(=O)c2ccc(N)cc2)c1OC [Sulfadoxine] | 0.306 ± 0.058 |
| c1ccc(C2CN3CCSC3=N2)cc1 (stereo not given) [Tetramisole hydrochloride] | 0.257 ± 0.033 |
| CCCC1O[C@@H]2C[C@H]3[C@@H]4CCC5=CC(=O)C=C[C@]5(C)[C@H]4[C@@H](O)C[C@]3(C)[C@]2(C(=O)CO)O1 (stereo not given in full) [Budesonide] | 0.309 ± 0.023 |
| COc1cc2ncnc(Nc3ccc(F)c(Cl)c3)c2cc1OCCCN1CCOCC1 [Gefitinib] | 0.261 ± 0.026 |
| C[C@H]1C[C@@H]2[C@H]([C@@H](O)C[C@@]3(C)[C@H]2CC[C@]3(O)C(=O)CO)[C@@]2(C)C=CC(=O)C=C12 [Methylprednisolone, 6-alpha] | 0.259 ± 0.024 |
| C[C@@H](O)[C@H]1C(=O)N2C(C(=O)O)=C(SCCNC=N)C[C@H]12 [Imipenem] | 0.296 ± 0.1 |
| CC(=O)Oc1ccccc1C(=O)Nc1ncc([N+](=O)[O-])s1 [Nitazoxanide] | 0.0632 ± 0.0045 |
| CC[C@H](C)[C@H](N)C1=N[C@H](C(=O)N[C@@H](CC(C)C)C(=O)N[C@H](CCC(=O)O)C(=O)N[C@H](C(=O)N[C@H]2CCCCNC(=O)[C@H](CC(N)=O)NC(=O)[C@@H](CC(=O)O)NC(=O)[C@H](Cc3cnc[nH]3)NC(=O)[C@@H](Cc3ccccc3)NC(=O)[C@H]([C@@H](C)CC)NC(=O)[C@@H](CCCN)NC2=O)[C@@H](C)CC)CS1 [Bacitracin] | 0.298 ± 0.05 |
| c1ccc([C@H]2CN3CCSC3=N2)cc1 [Levamisole hydrochloride] | 0.364 ± 0.033 |
| CN(Cc1cnc2nc(N)nc(N)c2n1)c1ccc(C(=O)N[C@@H](CCC(=O)O)C(=O)O)cc1 (racemic) [Amethopterin (R,S)] | 0.213 ± 0.024 |
| CCOC(=O)C1=C[C@]2(CC)CCCN3CCc4c(n1c1ccccc41)[C@@H]32 [Vinpocetine] | 0.232 ± 0.0031 |
| COc1ccccc1O [Guaiacol] | 0.212 ± 0.031 |
| CC(=O)Oc1ccccc1C(=O)O [Acetylsalicylic acid] | 0.264 ± 0.051 |
| C[C@]12CC[C@@H]3c4ccc(O)cc4C[C@@H](CCCCCCCCC[S+]([O-])CCCC(F)(F)C(F)(F)F)[C@H]3[C@@H]1CC[C@@H]2O (stereo not given in full) [Fulvestrant] | 0.379 ± 0.022 |
| CC(=O)O[C@H]1C[C@@H]2CC[C@@H]3[C@H](CC[C@@]4(C)[C@H]3C[C@H]([N+]3(C)CCCCC3)[C@@H]4OC(C)=O)[C@@]2(C)C[C@@H]1N1CCCCC1 [Vecuronium bromide] | 0.136 ± 0.0039 |
| NS(=O)(=O)c1cc(C2(O)NC(=O)c3ccccc32)ccc1Cl (stereo not given) [Chlorthalidone] | 0.393 ± 0.037 |
| CC[C@H]1OC(=O)[C@H](C)[C@@H](O[C@H]2C[C@@](C)(OC)[C@@H](O)[C@H](C)O2)[C@H](C)[C@@H](O[C@@H]2O[C@H](C)C[C@H](N(C)C)[C@H]2O)[C@](C)(O)C[C@@H](C)CN(C)[C@H](C)[C@@H](O)[C@]1(C)O [Azithromycin] | 0.0597 ± 0.003 |
| CC(=O)N(CC(O)CN(C(C)=O)c1c(I)c(C(=O)NCC(O)CO)c(I)c(C(=O)NCC(O)CO)c1I)c1c(I)c(C(=O)NCC(O)CO)c(I)c(C(=O)NCC(O)CO)c1I (stereo not given) [Iodixanol] | 0.358 ± 0.082 |
| CN1CCN2c3ccccc3Cc3ccccc3C2C1 (stereo not given) [Mianserine hydrochloride] | 0.222 ± 0.042 |
| Clc1ccc2nsnc2c1NC1=NCCN1 [Tizanidine HCl] | 0.248 ± 0.011 |

| SMILES | growth |
| --- | --- |
| CC(=O)[C@H]1CC[C@H]2[C@@H]3CCC4=CC(=O)CC[C@]4(C)[C@H]3CC[C@]12C [Progesterone] | 0.143 ± 0.0076 |
| C#Cc1cccc(Nc2ncnc3cc(OCCOC)c(OCCOC)cc23)c1 [Erlotinib] | 0.349 ± 0.093 |
| Nc1cc(-c2ccncc2)c[nH]c1=O [Amrinone] | 0.463 ± 0.012 |
| COc1cc2nc(N3CCN(C(=O)C4COc5ccccc5O4)CC3)nc(N)c2cc1OC (stereo not given) [Doxazosin mesylate] | 0.092 ± 0.023 |
| CN1CCN(CCCN2c3ccccc3Sc3ccc(S(=O)(=O)N(C)C)cc32)CC1 [Thioproperazine dimesylate] | 0.171 ± 0.017 |
| O=c1[nH]c(=O)n([C@H]2C[C@H](O)[C@@H](CO)O2)cc1C(F)(F)F [Trifluridine] | 0.13 ± 0.0033 |
| COc1ccc2cc(CCC(C)=O)ccc2c1 [Nabumetone] | 0.304 ± 0.073 |
| CCN(CC)CCNC(=O)c1cc(Br)c(N)cc1OC [Bromopride] | 0.467 ± 0.025 |
| O=C1C(O)=C(O)C(=O)C(O)=C1O [Tetrahydroxy-1,4-quinone hydrate] | 0.349 ± 0.089 |
| CC(=O)N(O)CCCCCNC(=O)CCC(=O)N(O)CCCCCNC(=O)CCC(=O)N(O)CCCCCN [Deferoxamine mesylate] | 0.139 ± 0.015 |
| O=c1cc(-c2ccc(O)c(O)c2)oc2cc(O)cc(O)c12 [Luteolin] | 0.0806 ± 0.023 |
| Nc1nc(=O)c2nc(CNc3ccc(C(=O)N[C@@H](CCC(=O)O)C(=O)O)cc3)cnc2[nH]1 [Folic acid] | 0.219 ± 0.037 |
| O=C(O)CNC(=O)C(CS)Cc1ccccc1 (stereo not given) [Thiorphan] | 0.3 ± 0.069 |
| CC1(C)S[C@@H]2[C@H](NC(=O)[C@H](NC(=O)N3CCNC3=O)c3ccccc3)C(=O)N2[C@H]1C(=O)O [Azlocillin sodium salt] | 0.31 ± 0.035 |
| Clc1cnccn1 [2-Chloropyrazine] | 0.245 ± 0.034 |
| O=C(C1CCCCC1)N1CC(=O)N2CCc3ccccc3C2C1 (stereo not given) [Praziquantel] | 0.391 ± 0.074 |
| C#C[C@]1(O)CC[C@H]2[C@@H]3CCC4=CC(=O)CC[C@@H]4[C@H]3CC[C@@]21CC [Norgestrel-(-)-D] | 0.374 ± 0.051 |
| CCCCOc1ccc(C(=O)CCN2CCCCC2)cc1 [Dyclonine hydrochloride] | 0.269 ± 0.064 |
| CC1CCc2c(N3CCC(O)CC3)c(F)cc3c(=O)c(C(=O)O)cn1c23 (stereo not given) [Nadifloxacin] | 0.0522 ± 0.007 |
| OC(c1cc(C(F)(F)F)nc2c(C(F)(F)F)cccc12)C1CCCCN1 (stereo not given) [Mefloquine hydrochloride] | 0.0511 ± 0.0036 |
